# From PubChem BioAssay AID652039 (The Scripps Research Institute Molecular Screening Center, 2013)
# The campaign covered roughly 370,000 compounds. About 3,300 (0.89%) were called active. This is one part of a sample in which actives are shown more often than they occur.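 Rule for the calls: active = activation above the mean of all tested compounds plus 3 SD, computed per campaign excluding outliers beyond control limits (cut at about 13% in these data); inactive = the rest.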
# Target: Kallikrein-7 (Homo sapiens) (UniProt P49862)
# Sequence (P49862 whole entry, looked up): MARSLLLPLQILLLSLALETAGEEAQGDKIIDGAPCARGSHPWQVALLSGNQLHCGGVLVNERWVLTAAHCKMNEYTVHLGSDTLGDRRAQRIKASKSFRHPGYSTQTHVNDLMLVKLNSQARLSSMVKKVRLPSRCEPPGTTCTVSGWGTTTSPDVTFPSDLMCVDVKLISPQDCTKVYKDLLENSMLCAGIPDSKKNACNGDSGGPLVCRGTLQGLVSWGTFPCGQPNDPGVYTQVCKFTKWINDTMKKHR
# Test: activation of human kallikrein-7 proenzyme – biochemical, fluorescence intensity, primary screen (AID 652039)
# Conditions: purified proKLK7, EDANS-DABCYL substrate fluorescence; at 7 µM; stronger effect = higher value; 100% is mature enzyme control, 0% vehicle
row,SMILES,activation
1,O=C(O)c1cnn2c(C(F)(F)F)cc(-c3ccccc3)nc12,-0.59% (inactive)
2,Cc1cccc(N(C)C(=O)c2cc3c(=O)[nH]c4ccc(C)cc4c3s2)c1,-0.34% (inactive)
3,COc1ccccc1C(=O)NC1CCCCN(C(C)C)C1=O (stereo not drawn),0.9% (inactive)
4,Cc1ccsc1-c1cc(C(=O)O)c2c(ccc3ccccc32)n1,12.6% (active)
5,CC(=O)O[C@@]1(C(C)=O)CCC2[C@H]3C=C(C)C4=CC(=O)CC[C@@]4(C)C3CC[C@]21C (stereo partly drawn),0.5% (inactive)
6,O=C(NCc1ccc(Cl)cc1)C1CCCN(c2nc3ccccc3o2)C1 (stereo not drawn),0.03% (inactive)
7,CCC(NC(=O)C1C2C=CC3(CN(Cc4ccccc4)C(=O)C13)O2)c1ccccc1 (stereo not drawn),-0.29% (inactive)
8,CC(C)(C)OC(=O)NCCc1ccccc1/C=C/S(=O)(=O)NCc1ccc(F)cc1,-0.22% (inactive)
9,CCN1CCc2c(C#N)c(NCc3ccccc3)nc(NCCO)c2C1,14.3% (active)
10,COCC(=O)N[C@@H]1C[C@@H]2O[C@@H](CO)CC[C@@H]2O[C@@H]1CCc1ccc(-c2ccccc2)cc1,-0.04% (inactive)
11,O=C(Nc1ccc(Br)cc1)OCCN1C(=O)CCC12CCC(c1ccccc1)CC2 (stereo not drawn),0.49% (inactive)
12,Cc1c(CC(=O)NCC(=O)NCC(=O)O)c(=O)oc2cc3oc4c(c3cc12)CCCC4,-11.5% (inactive)
13,COc1ccc(CSc2nnc(SCC(=O)Nc3ccccc3C(F)(F)F)s2)cc1,0.45% (inactive)
14,C=CCOC/C=C/C#CCN(CC=C)Cc1ccc(OC)cc1OC,0.82% (inactive)
15,Cc1ccccc1SCC(=O)OCC(=O)N1CC(=O)Nc2ccccc21,0.52% (inactive)
16,CCCNC(=O)Nc1ccc2c(c1)C(=O)N(C)[C@H]1CC[C@H](CC(=O)NCC3CCCCC3)O[C@@H]1CO2,0.14% (inactive)
17,CC(=O)NN1C(=O)c2ccccc2NC1c1ccccc1 (stereo not drawn),15.6% (active)
18,Oc1ccc2ccc3cccc[n+]3c2c1,16.2% (active)
19,COCCCNC(=O)/C(C#N)=C/c1c(N2CCCCCC2)nc2ccccn2c1=O,8.31% (inactive)
20,Cc1ccc(S(=O)(=O)N2CCC(C(=O)OCC(=O)N3CC(=O)Nc4ccccc43)CC2)cc1,0.15% (inactive)
21,COc1ccc(-c2cc(=O)oc3cc(OCC(=O)N(C)C4CCS(=O)(=O)C4)ccc23)cc1 (stereo not drawn),-0.13% (inactive)
22,CC[C@@H](C)[C@H](NC(=O)CCc1c(C)c2cc3c4c(oc3c(C)c2oc1=O)CCCC4)C(=O)O,-2.12% (inactive)

row,SMILES,activation
1,C[C@@H]1C(c2ccc(F)cc2)=NN(c2ccc(Br)cc2)[C@H]1C(=O)N1CCOC1=O,37.1% (active)
2,O=c1c(-c2ccccc2)coc2c(CN3CCOCC3)c(O)ccc12,45.3% (active)
3,COc1ccccc1C(=O)COC(=O)CNS(=O)(=O)c1ccc(NC(C)=O)cc1,0.48% (inactive)
4,CC(C)Oc1ccc(CCc2nnc(SCC(=O)O)n2-c2ccccc2)cc1,0.35% (inactive)
5,O=C1CC[C@@H](COc2ccc3[nH]cc(-c4ccccc4)c3c2-c2ccccc2)N1,-1.38% (inactive)
6,COc1ccc(C(=O)CSc2nnc(-c3cnccn3)n2-c2ccc(C)cc2)cc1,0.34% (inactive)
7,COc1ccc(CNC(=O)COC(=O)C(CCSC)N2C(=O)c3ccccc3C2=O)cc1 (stereo not drawn),0.41% (inactive)
8,COc1ccc(S(=O)(=O)N2CCN(C(=O)N(C)C)C2C)cc1 (stereo not drawn),0.63% (inactive)
9,O=C(OC12CCCN(C1)/C(=C/c1cccnc1)C2)C1CCCC1 (stereo not drawn),0.01% (inactive)
10,CCNC(=S)Nc1ccc2c(c1)c(=O)n(C)n2Cc1ccc(Cl)cc1,21.2% (active)
11,O=C(NCCO)c1cccc(-c2cccc3nccn23)c1,1.32% (inactive)
12,O=C(CSc1nnc(COc2ccccc2)n1Cc1ccco1)c1ccc2ccccc2c1,0.09% (inactive)
13,CC(=O)Nc1ccc(NC(=O)c2ccc3c(c2)C(=O)N(c2ccccc2C)C3=O)cc1,-0.23% (inactive)
14,COC(=O)[C@]12C[C@H](CC(=O)NCc3ccccc3)C(=O)N(CCC3=CCCCC3)C1=C[C@H](C(C)C)O[C@@H]2C1CC1,0.56% (inactive)
15,O=C(NCc1cccs1)C1CCCN(S(=O)(=O)c2ccc([N+](=O)[O-])cc2)C1 (stereo not drawn),-0.47% (inactive)
16,Cc1ccc(NS(=O)(=O)c2ccc3c(c2)NC(=O)CO3)cc1,-0.54% (inactive)
17,CCOC(=O)c1cc(-c2ccc(Cl)s2)nc2c1c(C)nn2C,-3.83% (inactive)
18,COc1cc(C(=O)N2CCN(C)CC2)cc(OC)c1OC,-0.27% (inactive)
19,Cc1nn(-c2ccccc2)c(C)c1NC(=O)COC(=O)c1cc(Cl)ccc1O,24.7% (active)
20,CCc1cc(=O)oc2cc(C)cc(OCC(=O)N3CCC[C@@H]3C(=O)O)c12,2.84% (inactive)
21,CCOc1ccccc1NC(=O)NC1CCCCCCC1,0.05% (inactive)
